Screens deposited in PubChem by National Center for Advancing Translational Sciences (NCATS).
DT40 TDP1 no CPT – qHTS for Inhibitors of human tyrosyl-DNA phosphodiesterase 1 (TDP1): qHTS in cells in absence of CPT; DT40 Tdp1-/- hTDP1 cells, no CPT, ATP luminescence, 48 h; Potency, µM (series often up to 46.2 µM), for the others: at the highest dose activity change, negative = growth inhibition, most hits filed as inhibitors; 420,000 compounds, 15% hits; AID 686978, 2013; also: potency is read from the fitted curve at half-maximal effect; % is scaled to controls: 0 for no effect and ±100 for the full control effect; nearly all actives have a fitted effect of over 55% in size
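Readout: luminescence from CellTiter-Glo after 30 min in the dark at RT. Cells: DT40 Tdp1-/- with stable hTDP1, 400/well. Exposure: compounds alone, ≥48 hr, 37 °C.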
DT40 TDP1 CPT – DT40-hTDP1 cell growth loss with CPT. chicken DT40 Tdp1-/-;hTDP1 cells + 20 nM CPT, ATP luminescence, 48 h. Potency, µM (highest dose often 46.2 µM), for the others: at the top dose activity change, negative = growth inhibition, hits mostly inhibitors. 420,000 compounds, 12% hits; also: potency is read from the fitted curve at half-maximal effect; % is scaled to controls: 0 for no effect and ±100 for the full control effect; nearly all actives have a fitted effect of over 55% in size
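Cell growth measured by CellTiter-Glo luminescence after a minimum 48 h, 37 C compound exposure with 20 nM CPT in Tdp1-knockout DT40 cells stably expressing hTDP1, seeded 400/well; qHTS titration format.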
SW480 rereplic – DNA re-replication induction in SW480 cells | 340,000 compounds, 1.8% hits | SW480 DNA re-replication, Hoechst DNA content imaging, 48 h | Potency, µM (top dose mostly 46.1 µM), without a hit: at the top dose re-replication activation, most hits filed as activators; also: potency is read from the fitted curve at half-maximal effect; % of control where 0% means no effect; nearly all actives have a fitted effect of over 55% in size
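Hoechst fluorescence of nuclei (405 nm excitation, 500-530 nm emission) measured by plate-scanning imager after 48 hr compound exposure at 37 C; re-replication scored as increased number of nuclei with elevated intensity.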
BCR signal inh – chronic active BCR signaling inhibition; Potency, µM (highest dose often 46.1 µM), for inactives: at the top dose activity change, negative = inhibition, hits mostly inhibitors; 340,000 compounds, 0.05% hits; ABC-DLBCL IkBa-CBG/CBR reporter, luminescence ratio, 4 h; active = well fitted inhibition curve with a large enough effect in the signal ratio, with a control signal flat, not every such curve was filed as active; inconclusive = small, poorly fitted or top-dose-only effect, or effect the other way, or a change in a side signal; the % refers to the signal ratio;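 also: potency is read from the fitted curve at half-maximal effect; plate controls were basal doxycycline-induced cells for no effect and cells given 10 µM MG132 for full effect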
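TMD8 ABC-DLBCL cells carrying doxycycline-inducible green luciferase fused to IkappaBalpha plus unfused red luciferase were exposed to compounds (up to 46 uM) for 4 hrs at 37C. Activity came from the overlap-corrected green/red luminescence ratio.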
IL-1B inflam inh – inflammasome signaling inhibition, IL-1 beta readout; THP-1 LPS/ATP IL-1B secretion, AlphaLISA, 16 h; active compounds read low; 360,000 compounds, 4.7% hits; activity change, % at 57.5 µM; AID 743279; in the data active = activity change below about -50%; inconclusive = mostly about -30% to -49%; also: % is scaled to controls: 0 for no effect and ±100 for the full control effect
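Secreted IL-1B measured by AlphaLISA bead assay after 16 h compound exposure of THP-1 cells; compounds (final up to 57.5 uM) added 1 h before LPS (250 ng/mL) and ATP (1.25 mM) stimulation; lower signal means less secretion.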
MCF10A rereplic – DNA re-replication induction in MCF 10a cells; MCF 10A DNA re-replication, Hoechst nuclear intensity, 48 h; Potency, µM (titrated, usually from 46.1 µM), without a hit: top-dose activity, positive = re-replication, hits mostly activators; 350,000 compounds, 2.9% hits; also: potency is read from the fitted curve at half-maximal effect; % of control where 0% means no effect; nearly all actives have a fitted effect of over 50% in size
* hit, by the source's call; [ ] = remark or other dose. The list is not random: actives were taken first. Their share in the collection is about 19%. Unless noted, calls follow the shape of the dose curve; as a rule, active = well fitted curve in the direction sought with a large enough effect; inconclusive = small, poorly fitted or top-dose-only effect, or another doubt; inactive = no such curve, though single readings can be large; an effect the other way counts as inactive or inconclusive.

How did CC(=O)Nc1cccc(NC(=O)c2ccc(C(=O)Nc3cccc(NC(C)=O)c3)nc2)c1 do in these assays?
DT40 TDP1 no CPT: -24.8%; DT40 TDP1 CPT: 0.9%; SW480 rereplic: -19.4%; BCR signal inh: -7.9%; IL-1B inflam inh: 7.4; MCF10A rereplic: 2.4%

How did CCOc1cc(C(=O)CSc2nnc(CNc3ccc(Cl)cc3)o2)ccc1NC(=O)CC do in these assays?
DT40 TDP1 no CPT: inconclusive; DT40 TDP1 CPT: inconclusive; SW480 rereplic: 10.8%; BCR signal inh: inconclusive; IL-1B inflam inh: -102.8*; MCF10A rereplic: inconclusive

How did OC[C@H]1O[C@@H](c2nc(-c3ccc(CN4CCOCC4)cc3)no2)[C@H](O)[C@@H](O)[C@H]1O do in these assays?
DT40 TDP1 no CPT: -8.7%; DT40 TDP1 CPT: -14.4%; IL-1B inflam inh: 23.2

Results for Cc1cc(C)c(C#N)c(SCC(=O)c2ccc(Cl)cc2Cl)n1 ?
DT40 TDP1 no CPT: 16.4µM*; DT40 TDP1 CPT: inconclusive; SW480 rereplic: 84.9%; BCR signal inh: -2.2%; IL-1B inflam inh: -93.5*; MCF10A rereplic: 2.4%

Results for CCc1c(C)sc2nc3c(C(=O)N4CCOCC4)cc(C(=O)c4cc(F)ccc4O)cn3c(=O)c12 ?
DT40 TDP1 no CPT: 16.4µM*; DT40 TDP1 CPT: 23.1µM*; SW480 rereplic: -1.2%[1.84 µM]; BCR signal inh: -0.3%; IL-1B inflam inh: -75.8*; MCF10A rereplic: inconclusive

What do the screens show for `Oc1ccc2ccccc2c1C=Nc1ccccc1-c1nc2ccccc2[nH]1`?
DT40 TDP1 no CPT: 16.4µM*; DT40 TDP1 CPT: inconclusive; SW480 rereplic: 0.3%; BCR signal inh: inconclusive; IL-1B inflam inh: 37.7; MCF10A rereplic: inconclusive

How did CCc1ccc2c(c1)NC(=O)C2(C)Cc1cccc(F)c1 (centres undefined) do in these assays?
DT40 TDP1 no CPT: inconclusive; DT40 TDP1 CPT: inconclusive; IL-1B inflam inh: -1.1

Results for CC1CCN(C(=O)C2CCN(C(=O)c3cc4sccc4n3Cc3ccc(F)cc3)CC2)CC1 ?
DT40 TDP1 no CPT: 18.4µM*; DT40 TDP1 CPT: 20.6µM*; SW480 rereplic: 7.8%; BCR signal inh: 10.3%; IL-1B inflam inh: -15.8; MCF10A rereplic: inconclusive

What do the screens show for `O=S(=O)(c1cccc2ccccc12)N1CCSC1`?
DT40 TDP1 no CPT: -6.8%; DT40 TDP1 CPT: -5.4%; SW480 rereplic: -5.3%; BCR signal inh: -1.0%; IL-1B inflam inh: 24.4; MCF10A rereplic: 0.8%

How did CC1CCc2c(C(=O)NCc3ccccn3)csc2C1 (centres undefined) do in these assays?
DT40 TDP1 no CPT: -34.8%; DT40 TDP1 CPT: -10.9%; SW480 rereplic: 5.6%; BCR signal inh: 5.6%; IL-1B inflam inh: -13.1; MCF10A rereplic: 1.5%

What do the screens show for `Cc1cc(CNC(=O)c2cnn(-c3ncc4c(n3)-c3ccccc3CCC4)c2C2CC2)on1`?
DT40 TDP1 no CPT: inconclusive; DT40 TDP1 CPT: -6.3%

Results for CN(CCOc1ccc(Br)cc1)C(=O)CNC(=O)c1ccc2ccccc2c1 ?
DT40 TDP1 no CPT: inconclusive; DT40 TDP1 CPT: -16.5%; SW480 rereplic: 10.0%; BCR signal inh: inconclusive; IL-1B inflam inh: -91.3*; MCF10A rereplic: inconclusive

What do the screens show for `CCOC(=O)CC[C@H](NC(=O)Cn1cnc(C(=O)Nc2ccc(C)c(C)c2)n1)C(=O)OCC`?
DT40 TDP1 no CPT: -21.2%; DT40 TDP1 CPT: inconclusive; SW480 rereplic: -14.4%; BCR signal inh: -2.6%; IL-1B inflam inh: -1.9; MCF10A rereplic: -14.7%

How did c1coc(-c2nc3ccccn3c2Nc2ccc3c(c2)OCCO3)c1 do in these assays?
DT40 TDP1 no CPT: -91.5%; DT40 TDP1 CPT: inconclusive

How did CCOC(=O)C1=C(C)NC(C)=C(C(=O)OCC)C1C(=O)OCC(=O)NC(C)c1ccccc1 (centres undefined) do in these assays?
DT40 TDP1 no CPT: inconclusive; DT40 TDP1 CPT: inconclusive; SW480 rereplic: 7.31µM*; BCR signal inh: inconclusive; IL-1B inflam inh: inconclusive; MCF10A rereplic: inconclusive

What do the screens show for `O=C(/C=C/c1c(F)cccc1Cl)Nc1nc2ccccc2[nH]1`?
DT40 TDP1 no CPT: inconclusive; DT40 TDP1 CPT: -6.2%; SW480 rereplic: -8.5%; BCR signal inh: 0.1%; IL-1B inflam inh: 0.0; MCF10A rereplic: inconclusive

What do the screens show for `C[C@@H](OC(=O)N1CCCCC1)[C@H]1O[C@]2(C)CCCC[C@H]1O2`?
DT40 TDP1 no CPT: -7.7%; DT40 TDP1 CPT: -0.2%; SW480 rereplic: 0.6%; BCR signal inh: 0.0%; IL-1B inflam inh: 32.3; MCF10A rereplic: -23.1%

What do the screens show for `Cc1onc(-c2ccccc2)c1C(=O)OCC(=O)c1ccc[nH]1`?
DT40 TDP1 no CPT: inconclusive; DT40 TDP1 CPT: inconclusive; IL-1B inflam inh: -21.0

Results for Cc1ccc([C@@H]2CC(=O)[C@@H]3CN(S(=O)(=O)c4ccc(C)cc4)[C@H](c4ccc(Cl)cc4)C[C@@H]3N2S(=O)(=O)c2ccc(C)cc2)cc1 ?
DT40 TDP1 no CPT: inconclusive; DT40 TDP1 CPT: 7.3%; IL-1B inflam inh: 25.2

What do the screens show for `COc1ccc(-n2c(SCC(=O)C(C)(C)C)nc3c(sc(=S)n3-c3ccccc3)c2=O)c(OC)c1`?
DT40 TDP1 no CPT: 11.6µM*; DT40 TDP1 CPT: 13µM*; SW480 rereplic: -3.0%; BCR signal inh: 4.0%; IL-1B inflam inh: 21.8; MCF10A rereplic: -9.0%

What do the screens show for `CCN(CC)S(=O)(=O)c1cccc(NC(=O)c2ccc(SC)cc2OC)c1`?
DT40 TDP1 no CPT: 7.31µM*; DT40 TDP1 CPT: 25.9µM*; SW480 rereplic: 1.5%; BCR signal inh: -5.3%; MCF10A rereplic: 11.5%

How did CC(C)C1C(=O)N(Cc2cn(CCC3OCCO3)nn2)CCS(=O)(=O)N1Cc1ccc(-c2ccc(F)cc2Cl)cc1 (centres undefined) do in these assays?
DT40 TDP1 no CPT: 20.6µM*; DT40 TDP1 CPT: inconclusive; IL-1B inflam inh: -25.0

Results for Cc1ccc2nc(NC(=O)C3CCN(S(=O)(=O)c4cnc[nH]4)CC3)sc2c1 ?
DT40 TDP1 no CPT: 16.4µM*; DT40 TDP1 CPT: inconclusive; SW480 rereplic: -0.2%; BCR signal inh: inconclusive; IL-1B inflam inh: -18.6; MCF10A rereplic: 0.4%

What do the screens show for `N=c1ccn(Cc2ccc(F)cc2)cc1`?
DT40 TDP1 no CPT: 10.3µM*; DT40 TDP1 CPT: inconclusive; SW480 rereplic: -4.3%; BCR signal inh: 9.1%; IL-1B inflam inh: 14.9; MCF10A rereplic: 13.2%

What do the screens show for `CCCC(=O)NC(c1ccccc1)c1c(O)ccc2ccccc12` (centres undefined)?
DT40 TDP1 no CPT: 8.2µM*; DT40 TDP1 CPT: inconclusive; SW480 rereplic: 3.7%; BCR signal inh: inconclusive; IL-1B inflam inh: -26.0; MCF10A rereplic: 10.6%

What do the screens show for `COc1ccc(NC(=O)c2cccs2)cc1`?
DT40 TDP1 no CPT: inconclusive; DT40 TDP1 CPT: -15.3%; SW480 rereplic: -6.0%; BCR signal inh: inconclusive; IL-1B inflam inh: -0.9; MCF10A rereplic: -0.3%

What do the screens show for `Cc1cc(C(=O)CSc2nnc(-c3cccnc3)n2-c2ccccc2F)c(C)n1CC1CCCO1` (centres undefined)?
DT40 TDP1 no CPT: 23.1µM*; DT40 TDP1 CPT: -24.1%; SW480 rereplic: 1.1%; BCR signal inh: inconclusive; IL-1B inflam inh: -7.1; MCF10A rereplic: 2.0%
